FXIIa inh – inhibitors of human coagulation factor XIIa | P00748 | purified human FXIIa, AMC substrate fluorescence, 2 h | inhibition, % at 10 µM | 33,000 compounds, 0.2% hits | AID 701; in the data active = inhibition above about 30%;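 note: 0% = enzyme with vehicle only and 100% = no enzyme blank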
Target sequence (P00748 20-372 limits assumed): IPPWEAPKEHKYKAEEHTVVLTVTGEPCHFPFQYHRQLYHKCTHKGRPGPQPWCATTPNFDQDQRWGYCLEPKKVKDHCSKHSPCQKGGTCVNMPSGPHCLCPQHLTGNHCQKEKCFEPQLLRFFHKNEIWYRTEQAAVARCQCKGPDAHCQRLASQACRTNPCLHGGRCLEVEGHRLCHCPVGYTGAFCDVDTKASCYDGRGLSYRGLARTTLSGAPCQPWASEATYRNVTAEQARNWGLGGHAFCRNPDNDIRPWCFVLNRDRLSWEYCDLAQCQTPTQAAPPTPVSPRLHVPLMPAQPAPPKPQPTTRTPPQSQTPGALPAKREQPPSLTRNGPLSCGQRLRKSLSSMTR
Target sequence (P00748 373-615 limits assumed): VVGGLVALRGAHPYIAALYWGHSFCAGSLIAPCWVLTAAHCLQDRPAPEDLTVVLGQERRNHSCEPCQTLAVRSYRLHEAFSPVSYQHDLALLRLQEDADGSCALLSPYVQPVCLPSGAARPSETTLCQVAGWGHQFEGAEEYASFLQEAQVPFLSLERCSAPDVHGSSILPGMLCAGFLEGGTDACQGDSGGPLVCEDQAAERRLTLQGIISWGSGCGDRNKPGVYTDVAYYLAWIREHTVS
FXIa single inh – blocks human coagulation factor XIa activity; P03951; purified human FXIa, fluorogenic AMC substrate cleavage; inhibition, % at 10 µM; 33,000 compounds, 0.3% hits; AID 687;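 active = inhibition above 40% in the primary screen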;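 note: 0% = enzyme without compound and 100% = blank wells lacking enzyme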
* marks the source's active call; other numbers are inactive results. Hits are enriched below; roughly 0.33% of the tested compounds scored in any of these assays.

SMILES	FXIIa inh	FXIa single inh
CCOC(=O)N1CCN(C/C(C)=C/c2ccccc2)CC1	31*	2
CCc1ccc(N(CC(=O)NC)S(C)(=O)=O)cc1	8	1
COc1ccccc1-c1nnc(Sc2nc([N+](=O)[O-])nn2C)o1	8	-5
N#CC(c1ccc(Cl)cc1)c1ccc(Cl)nn1 (stereo not drawn)	1	-3
COCCNC(=O)COC(=O)c1[nH]c(C)c(C(C)=O)c1C	14	0
CN(c1cccc(Cl)c1)S(=O)(=O)c1cccc(C(=O)NC2=NCCS2)c1	7	-2
CCOC(=O)N1CCN(CC(=O)Nc2ccc(C)cc2)CC1	2	4
COC(=O)/C(=C(/F)SCC(C)=O)C(F)(F)F	0	-6
O=c1c(-c2ccco2)[n+]([O-])c2ccccc2n1OCc1ccccc1	12	-7
NC(=O)C1=NOC(CNc2ncc(C(F)(F)F)cc2Cl)C1 (stereo not drawn)	5	-3
CCn1c(SCC(=O)c2[nH]c(C)c(C(C)=O)c2C)nnc1-c1ccccc1	-10	41*
COc1ccc2c(=O)cc(-c3ccccc3)n(C)c2c1	-13	105*
Cc1cc(=O)[nH]c(-n2[nH]c(C)cc2=O)n1	3	48*
CC(C)CN1C(=S)SC(C)(C)C1n1oc(=O)n(-c2ccc(Cl)cc2)c1=O (stereo not drawn)	13	-2
COc1cccc(CN2C(=O)CCC2(C)C(=O)NC2CCCC2)c1 (stereo not drawn)	-11	-3
Cc1cccc(NC(=O)c2snc3c(=O)[nH]cnc23)c1	-14	103*
Cc1ccc2c(c1)cc(CN(Cc1cccnc1)C(=O)NCc1ccccc1)c1nnnn12	5	9
COc1ccc2c(c1)CCc1c(C(=O)NCc3ccc(Cl)cc3)noc1-2	81*	2
CN(C)S(=O)(=O)c1ccc(S(=O)(=O)N2CCCC2)cc1	5	6
COc1ccc(S(=O)(=O)N(C)CC(=O)Nc2ccc(C(F)(F)F)cc2)cc1Cl	5	-11
Cc1ccc(-c2cc(-c3ccccc3)c3c(N)c(S(C)(=O)=O)sc3n2)cc1	51*	-5
FC(F)(F)c1cc(-c2ccco2)nc(NCCc2ccccc2)n1	4	7
COc1cc(/C=c2\sc3n(c2=O)CCCN=3)ccc1O	7	43*
O=C(Nc1ccc(-n2cnnn2)cc1)C1CCCCC1	4	5
Cc1ccc(-c2csc(N3CCC(NS(=O)(=O)c4ccc5c(c4)OCCO5)CC3)n2)cc1	-12	59*
SMILES	FXIIa inh	FXIa single inh
CCOC(=O)CN1C(=O)c2ccccc2C1=O	9	2
CCN(CC)CCNC(=O)C(C)c1nn(C)c(=O)c2ccccc12 (stereo not drawn)	1	42*
Cc1cc(C)c2c(N)c(S(=O)(=O)Cc3ccccc3)sc2n1	5	8
O=C(C1CCC1)N(CCc1ccccc1)Cc1nc2ccccc2c(=O)[nH]1	34*	1
COc1ccc(-n2cnnc2SCC(=O)Nc2nc(C)c(Cl)cc2Cl)cc1	5	3
Cc1ccc(C2=N/C(=C\c3cccs3)C(=O)N2Nc2ccccc2)cc1	14	-6
COC(=O)CSc1nnc(C)n1-c1cccc(OC)c1	1	43*
COc1cc(/C=c2\sc3n(c2=O)C(c2ccccc2)C(c2ccccc2)=NN=3)ccc1O (stereo not drawn)	5	-5
CCOC(=O)Cn1c(=O)c2c(nc(Br)n2Cc2ccccc2Cl)n(C)c1=O	3	-5
COc1cc(CN2C(=O)C(NC(=O)c3ccco3)(C(F)(F)F)C3=C2CC(C)(C)CC3=O)cc(OC)c1 (stereo not drawn)	-2	6
O=c1c(-c2cc3ccccc3o2)[n+]([O-])c2ccccc2n1OCc1ccccn1	-11	40*
CCC(CO)NCc1ccc(OC2CCCC2)cc1 (stereo not drawn)	-17	66*
CCOC(=O)N1CCN(C(=O)CS(=O)(=O)c2cn(Cc3cccc(F)c3)c3ccccc23)CC1	6	6
Cc1cc(C)c(NC(=O)COc2ccccc2C(=O)Nc2ccc3c(c2)oc2ccccc23)c(C)c1	-3	-7
O=C(c1cccc2ccccc12)n1nnc2ccccc21	27	48*
COCc1cc(=O)[nH]c(/N=C(\N)Nc2ccccc2C)n1	3	-3
COc1ccc(CC(=O)NCc2ccc3c(c2)OCO3)cc1	7	53*
CCN(CC)C(=O)Oc1ccc2c(=O)c(-c3ccccc3)coc2c1	4	2
O=C(Nc1nc2n(n1)C(c1ccc(Cl)cc1)CC(c1ccc(Cl)cc1)N2)c1ccco1 (stereo not drawn)	46*	-4
CN(CC(=O)O/N=C(\N)c1ccc([N+](=O)[O-])cc1)S(=O)(=O)c1ccc2ccccc2c1	3	-1
Cc1ccc(OCc2nnc(SCC(=O)NC3CCCCC3)n2C)cc1	19	-8
O=C(Oc1cccc2cccnc12)c1ccco1	10	-5
CCOC(=O)c1ccccc1NC(=O)CSc1nnnn1C	7	-4
Cc1ccc(C(=O)NC(Cc2c[nH]c3ccccc23)C(=O)O)cc1 (stereo not drawn)	10	7
CCOc1ccc(S(=O)(=O)Nc2ccccn2)c2ccccc12	0	-6
SMILES	FXIIa inh	FXIa single inh
COC(=O)c1ccc(COc2ccc3c4c(c(=O)oc3c2)CCC4)o1	6	-2
COc1cccc(C(=O)N(Cc2ccccc2)Cc2cc3cc4c(cc3[nH]c2=O)OCCO4)c1	4	47*
COc1ccc(Cn2nnnc2C(c2ccccc2Cl)N2CCC(C(N)=O)CC2)cc1 (stereo not drawn)	2	45*
COc1ccc2c(c1)c1ccccc1n2C	5	1
CC(C)c1nc2ccc(NC(=O)C3CCCCC3)cc2[nH]1	-16	104*
COc1ccccc1-n1cnnc1SCC(=O)Nc1nc(C)c(Cl)cc1Cl	5	43*
Cc1cccc(OCc2nc(C)cc(=O)[nH]2)c1	3	-2
CC1=C(C#N)c2nc(N)c(C#N)c(C)c2/C1=C\c1ccccc1	-1	0
COc1cccc(NC(=O)CCNC(=O)Cn2ccc3ccccc3c2=O)c1	7	-2
CCOc1ccc(S(=O)(=O)NCc2ccc(OC)cc2)c2cccnc12	9	62*
COC(=O)CSc1nnc(C)n1-c1ccc(C)cc1	9	-6
Cc1ccc(OC(=O)c2ccc(Br)o2)cc1	8	8
CC(=O)Oc1cc(OC(C)=O)c2c(C)cc(=O)oc2c1	-1	-4
O=C(Nc1nc2n(n1)C(c1ccccc1)C=C(c1ccccc1)N2)c1ccco1 (stereo not drawn)	25	1
CCOC(=O)Cc1csc(NC(=O)CSc2nc(N)c3c(C)c(C)sc3n2)n1	4	1
O=C(Oc1ccc2c3c(c(=O)oc2c1)CCC3)c1ccco1	54*	14
COc1cccc(NC(=O)C(NCC2CCCCC2)c2ccccc2)c1 (stereo not drawn)	3	-1
Cc1c(SCCO)c(=O)[nH]c2cc3c(cc12)OCO3	5	-13
CCOC(=O)NC1(C(F)(F)F)C(=O)N(Cc2ccccc2)C2=C1C(=O)CC(C)(C)C2 (stereo not drawn)	3	-5
CCOC(=O)N1CCC(N2C(=O)c3ccccc3C2Nc2c(C)cccc2C)CC1 (stereo not drawn)	10	5
CCOC(=O)CC1=CC(C)(CC(=O)OCC)C(C#N)(C#N)C(N)=C1C#N (stereo not drawn)	7	2
COc1ccc2c(c1)CCc1c(C(=O)Nc3c(C)nn(Cc4ccccc4)c3C)noc1-2	-9	29
